Compound activity from PubChem.
Rows were chosen to be rich in hits. Some 1.6% of all compounds tested hit in one or more screens of this group.
KCNQ2 enhance = potentiators of rat KCNQ2 potassium channel; AID 2239; CHO-K1 KCNQ2, FluxOR thallium flux fluorescence; stronger effect = higher value; B-score at 10 µM; 0.54% of 310,000 active; O88943;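 active = fluorescence ratio B-score at least 3 SD of library B-scores, with initial fluorescence B-score within 3 of them, cut at about 5.3 in these data; same plate scores as AID 2156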;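 also: B-score of peak minus minimum over baseline fluorescence ratio after K+ and Tl+ stimulus; positive B-score means potentiation of KCNQ2 with more thallium influx and brighter signal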
KCNQ2 block = inhibitors of rat KCNQ2 potassium channel; O88943; CHO-K1 KCNQ2, FluxOR thallium flux, 20 min; stronger effect = lower value; B-score at 10 µM; 1.1% of 310,000 active;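 active = fluorescence ratio B-score at most minus 3 library SDs, with starting brightness B-score within 2 library SDs, cut at about -5.5 in these data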
Kir21 confirm = confirmation of mouse Kir2.1 potassium channel inhibitors; 41% of 2,300 active; shares compounds with KCNQ2 enhance; Tl flux remaining, % of negative control (stronger effect = lower value), % at 10 µM; AID 2032; Kir2.1-expressing cells, FluxOR thallium flux fluorescence; stronger effect = lower value;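 active = Primary-screen hit whose thallium flux fell at least 3 control SD below untreated wells in both duplicates, with normal baseline fluorescence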
HEK293 ctr = alters thallium flux in parental HEK293 cells, Kir2.1 counter-screen. shares compounds with KCNQ2 enhance. FluxOR thallium flux fluorescence; 0% = unstimulated blank wells. FluxOR signal as % of negative control (100 = no effect), % at 10 µM. 19% of 2,300 active. AID 2105;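 active = dye signal at least 3 control SD above or below untreated wells in both duplicates, raw fluorescence within 3, either direction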;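 also: percent is based on the flux ratio of peak minus minimum fluorescence over baseline F0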
CHO-K1 Tl ctr = alters thallium flux in parental CHO-K1 cells, KCNQ2 counter-screen. shares compounds with KCNQ2 enhance. FluxOR thallium flux fluorescence; zero = vehicle mean+3SD, 100% = vehicle-minus-blank window. activity increase over 3SD of controls, % at 10 µM. 43% of 1,200 active. AID 2282;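 active = signal rise of at least 3 SD above the untreated control mean, in both duplicate wells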;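 also: counter screen of KCNQ2 potentiator hits so any rise reflects channel-independent effects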
KCNQ1 sel pot = human KCNQ1 counter-target activity of KCNQ2 potentiators; CHO KCNQ1 stable, FluxOR thallium flux fluorescence; beyond 3SD, as % of vehicle-control signal; AID 2283; 28% of 1,200 active; shares compounds with KCNQ2 enhance; activation over 3SD threshold, % at 10 µM;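 active = fluorescence ratio rise of at least 3 SD of vehicle wells above their mean, in both replicate wells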
Target sequence (P51787 whole entry, looked up): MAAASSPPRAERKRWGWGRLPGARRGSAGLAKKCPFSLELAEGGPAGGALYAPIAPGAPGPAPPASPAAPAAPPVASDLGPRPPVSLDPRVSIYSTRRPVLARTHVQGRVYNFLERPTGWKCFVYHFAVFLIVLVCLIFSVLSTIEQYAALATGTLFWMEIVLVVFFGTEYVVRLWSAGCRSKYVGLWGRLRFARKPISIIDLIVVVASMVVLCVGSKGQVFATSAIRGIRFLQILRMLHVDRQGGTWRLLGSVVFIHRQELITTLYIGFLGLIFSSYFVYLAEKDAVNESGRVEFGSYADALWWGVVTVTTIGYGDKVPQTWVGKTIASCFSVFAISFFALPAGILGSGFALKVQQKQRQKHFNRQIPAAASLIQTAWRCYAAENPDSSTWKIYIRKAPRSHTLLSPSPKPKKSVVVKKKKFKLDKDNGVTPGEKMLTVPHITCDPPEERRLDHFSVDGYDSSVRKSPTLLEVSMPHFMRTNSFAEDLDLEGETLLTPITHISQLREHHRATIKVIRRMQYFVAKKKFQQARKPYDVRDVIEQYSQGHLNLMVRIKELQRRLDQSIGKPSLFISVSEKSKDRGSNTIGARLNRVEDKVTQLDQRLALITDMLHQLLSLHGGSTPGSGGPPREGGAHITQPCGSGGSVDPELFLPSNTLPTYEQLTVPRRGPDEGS
KCNQ2 pot confirm = rat KCNQ2 channel potentiator confirmation | shares compounds with KCNQ2 enhance | CHO-KCNQ2 cells, FluxOR thallium flux fluorescence | potentiation, less the hit threshold, % at 10 µM | 68% of 1,200 active | AID 2287;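 active = fluorescence ratio rising 3 SD or more over the vehicle control mean in both replicates, plus primary screen hit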;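 also: peak minus minimum thallium fluorescence divided by baseline after K/Tl stimulus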
Kir21 spec = tests whether KCNQ2 potentiators also affect mouse Kir2.1 | shares compounds with KCNQ2 enhance | 2% of 1,200 active | AID 2345 | HEK293 Kir2.1, FluxOR thallium flux fluorescence | activity over 3SD threshold, % at 10 µM;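 active = fluorescence ratio rise of at least 3 SD above the vehicle-control mean, seen in both replicates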
KCNQ2 W236L pot = potentiates the retigabine-insensitive rat KCNQ2 W236L mutant channel | shares compounds with KCNQ2 enhance | CHO KCNQ2-W236L, automated patch clamp current | current increase over 3SD of negative controls (%), stronger effect = higher value, % at 25 µM | 10% of 940 active;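 active = current increase at least 3 SD of the untreated controls above them in both duplicate recordings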
Hits are given with their value; - = inactive; . = no result given.

SMILES	KCNQ2 enhance	KCNQ2 block	Kir21 confirm	HEK293 ctr	CHO-K1 Tl ctr	KCNQ1 sel pot	KCNQ2 pot confirm	Kir21 spec	others
Cc1cccc(N(CC(=O)Nc2ccccc2-c2ccccc2)S(=O)(=O)c2ccccc2)c1C	.	-	.	.	.	.	.	.
CC(C)CCC(CCNCc1ccccn1)c1ccc2c(c1)OCO2 (configuration not stated)	.	-	57%	-	.	.	.	.
Cc1ccc(NC2=NCC(=O)N2Cc2cccs2)cc1C	-	-	.	.	.	.	.	.
COc1ccc(NC(=O)N/C=C/c2ccco2)cc1	-	-	.	.	.	.	.	.
CCn1cc(C(=O)NCCc2ccccc2)c(=O)c2cc(S(=O)(=O)N(C)C)ccc21	-	-	-	-	.	.	.	.
CCN(CC)CCn1c(=S)[nH]c2ccc(Br)cc2c1=O	.	-	.	.	.	.	.	.
CC1(C)CC(N2CCCC2)=CC(=[N+]2CCCCCC2)C1	-	-	.	.	.	.	.	.
CC(C)Cn1cnc2c1c(=O)[nH]c(=O)n2Cc1ccccc1	-	-	.	.	.	.	.	.
CCCCc1ccc(-c2ccc(Br)cc2O)nc1	6.03	-	-	-	-	58.6	-	-
Cc1ccc(-n2c(C)c(C)c3c(N)ncnc32)cc1	.	-	.	.	.	.	.	.
CC(C)c1ccc(NC(=O)C2CC3CCC2C3)cc1 (configuration not stated)	25.9	-	-	-	29.6	-	66.5	-	KCNQ2 W236L pot=-
COc1cc(C(C)=O)ccc1OCC(O)CNCC(O)c1ccccc1 (configuration not stated)	-	-	.	.	.	.	.	.
C=CCN(c1ccccc1)S(=O)(=O)c1cccc(C(=O)N(CC)CC(=O)Nc2c(F)cccc2F)c1	-	-	.	.	.	.	.	.
CC1CN2C(c3ccc([N+](=O)[O-])cc3)=CSC2=N1 (configuration not stated)	.	-	.	.	.	.	.	.
Cc1cc(C)c2cc(C#N)c(N3CCCN(C(=S)NCCCN(C)C)CC3)nc2c1	.	-	50%	-	.	.	.	.
Cc1ccc(SCC(=O)Nc2nnc(-c3ccco3)o2)cc1	5.6	-	.	.	-	-	-	-
CCS(=O)(=O)c1ccc(O)c(NC(=O)CC2(CC(=O)O)CCCC2)c1	.	-	.	.	.	.	.	.
CC1CC(C)C[N+](=C2C=C(N3CCCC3)CC(C)(C)C2)C1 (configuration not stated)	.	-	-	-	.	.	.	.
CCN1CCN(S(=O)(=O)c2ccc(-c3cc(C)no3)s2)CC1	-	-	.	.	.	.	.	.
COCCn1c(N)c(N(Cc2ccccc2)C(=O)c2oc3ccccc3c2C)c(=O)[nH]c1=O	.	-	.	.	.	.	.	.
CC1CCN(C(=O)Cn2nnc(-c3ccc([N+](=O)[O-])cc3)n2)CC1	-	-	.	.	.	.	.	.
CC(C)(C)n1nc2c(c1NC(=O)COc1ccc(Cl)cc1)CSC2	.	-	.	.	.	.	.	.
COc1ccc(CC(=O)N/N=C/c2cccnc2)cc1OC	.	-	.	.	.	.	.	.
COc1cccc(CC(=O)Nc2cc(C(F)(F)F)ccc2N2CCCC2)c1	5.4	-	-	-	-	-	-	-	KCNQ2 W236L pot=-
Cc1nc2c(c(=O)c3ccccc3n2C)c(=O)n1C1CCCCCC1	-	-	.	.	.	.	.	.
SMILES	KCNQ2 enhance	KCNQ2 block	Kir21 confirm	HEK293 ctr	CHO-K1 Tl ctr	KCNQ1 sel pot	KCNQ2 pot confirm	Kir21 spec	others
COc1ccccc1N(CC(=O)NCc1ccccc1)C(=O)CCC(=O)Nc1cc(C)ccn1	-	-	.	.	.	.	.	.
O=C(NN1CC(C(=O)OCc2ccc(Cl)cc2Cl)CC1=O)c1ccccc1 (configuration not stated)	19	-	-	-	-	68	74	-	KCNQ2 W236L pot=-
CC(Sc1ccccc1)C(=O)N1CCN(S(=O)(=O)c2ccccc2C(F)(F)F)CC1 (configuration not stated)	.	-	.	.	.	.	.	.
COc1ccc(NC(=O)CCC(=O)Nc2ccc3nc(N4CCOCC4)cc(C)c3c2)c(OC)c1	-	-	.	.	.	.	.	.
COC(=O)c1ccc2c(c1)N(Cc1nc(-c3ccc(Cl)cc3)oc1C)C(=O)C1CCCN21 (configuration not stated)	.	-	.	.	.	.	.	.
CCOc1ccc(Nc2nc(N)c3ccccc3n2)cc1	-	-	50.5%	-	.	.	.	.
O=[N+]([O-])c1cccc(CSc2nnc(Cc3ccccc3)n2-c2ccc(F)cc2)c1	.	-	.	.	.	.	.	.
CCOC(=O)c1c(NC(C)=O)sc2c(OCC(O)CNC(C)(C)C)c(Br)ccc12 (configuration not stated)	.	-	-	-	.	.	.	.
CNC(=O)c1nnsc1S(=O)c1ccc(Cl)cc1 (configuration not stated)	.	-	66%	65%	.	.	.	.
Cc1ccc(O)c(C(=O)CC(=O)c2ccc(Cl)cc2)c1	6.2	-	-	-	-	-	-	-
C=CCn1c(SCc2c(C)noc2C)nc2ccccc2c1=O	.	-	.	.	.	.	.	.
CC(=O)N1CCc2c(sc3c2c(=O)n(Cc2ccccc2)c(=O)n3CC(=O)NCC2CCCO2)C1 (configuration not stated)	.	-	.	.	.	.	.	.
O=C1NC(c2ccccc2)=C(c2nc3ccccc3s2)C(c2ccccc2)N1 (configuration not stated)	5.9	-	-	-	18	-	8.2	-	KCNQ2 W236L pot=-
CCCNC(=O)c1nnsc1S(=O)c1ccc(Cl)cc1 (configuration not stated)	-	-6.8	74%	-	.	.	.	.
CC(C)=CCCC(C)NC(=O)NC1CCCCC1 (configuration not stated)	6.7	-	-	76%	20	48	12	-	KCNQ2 W236L pot=-
Cc1sc2nc(SCC(N)=O)n(-c3ccccc3)c(=O)c2c1C	.	-	.	.	.	.	.	.
N#CCc1nc(C(c2ccccc2)c2ccccc2)no1	.	-	.	.	.	.	.	.
Cc1ccc(CSc2nnc([C@@H]3CCCN3C(=O)OC(C)(C)C)o2)cc1	.	-	50%	66%	.	.	.	.
COc1ccccc1NC(=S)N1CCCCCC1	-	-	.	.	.	.	.	.
Cc1cccc(OCc2nnc(SCC(=O)N3CCCC3)o2)c1	.	-	.	.	.	.	.	.
